This is an account of results in PubChem BioAssay (NCATS).

Values joined by “and” are separate entries in the source; they are usually repeats but may differ in a detail not shown here. Identical values can stand only once. Results filed as inconclusive are left out. Where a call stands in place of a potency, no number is given. Active and inactive are the calls of the source. The call rests on the fitted dose curve; in most records, active means well fitted inhibition curve with a large enough effect; inconclusive means small, poorly fitted or top-dose-only effect; inactive means no such curve, though single readings can be large or run the other way.
Potency means the concentration at half of the fitted maximal effect.

This experiment is described as follows: Counterscreen qHTS for small molecule stabilizers of the endoplasmic reticulum resident proteome: GLuc-NoTag assay (AID 1508627). Particulars: Gaussia luciferase NoTag secretion counterscreen, luminescence, thapsigargin 100 nM for final 4 h; series mostly up to 76.4 µM; activity change, negative = inhibition: at the top concentration. From the text: Assay Provider: Brandon K. Harvey Ph.D.
National Institute on Drug Abuse, National Institutes of Health, Baltimore, MD
Endoplasmic reticulum (ER) dysregulation is associated with human pathologies including neurodegenerative, cardiovascular, muscular, and diabetic conditions. Maintenance of ER calcium is critical for functions of the ER and its depletion can lead to loss of ER resident proteins, in a process termed exodosis. Therapeutic compounds capable of attenuating the redistribution of ER proteins under pathological conditions may slow or stop disease progression. To identify such compounds, we performed a quantitative high-throughput screen (qHTS) using the SERCaMP assay, which monitors secretion of ER resident proteins triggered by calcium depletion.
SERCaMP was initially developed as a reporter of ER calcium homeostasis using a Gaussia luciferase with a modified signal peptide and carboxy-terminus (GLuc-SERCaMP), modifications that confer secretion of the reporter in response to ER calcium depletion (Henderson et al., 2014). The assay was used to screen 9,501 compounds, including a collection of drugs approved by the FDA (US), EMA (EU), NHI (Japan), and HC (Canada) regulatory agencies (Huang et al., 2011). Since the SERCaMP reporter reflects the exodosis phenomenon (Trychta et al., 2018a), compounds identified in the screen have the potential to prevent exodosis by different mechanisms such as stabilizing ER calcium or augmenting ERS retrieval.
1. Henderson, M.J., Wires, E.S., Trychta, K.A., Richie, C.T., and Harvey, B.K. (2014). SERCaMP: a carboxy-terminal protein modification that enables monitoring of ER calcium homeostasis. Mol Biol Cell 25, 2828-2839.
2. Huang, R., Southall, N., Wang, Y., Yasgar, A., Shinn, P., Jadhav, A., Nguyen, D.T., and Austin, C.P. (2011). The NCGC pharmaceutical collection: a comprehensive resource of clinically approved drugs enabling repurposing and chemical genomics. Sci Transl Med 3, 80ps16.
3. Trychta, K.A., Back, S., Henderson, M.J., and Harvey, B.K. (2018a). KDEL Receptors Are Differentially Regulated to Maintain the ER Proteome under Calcium Deficiency. Cell Rep 25, 1829-1840 e1826.
SEQUENCE No. (1, 2, 3, etc.); […] (e.g., Cells, Incubation, Reagent, etc.); VALUE and DESCRIPTION.
1; Reagent; 5 uL; 1000 SH-SY5Y cells per wells
3; Compound; 23 nL; Control inhibitor / compound library
5; Reagent; 100 nM; Thapsigargin
7; Reagent; 1 uL; 0.5x coelenterazine
8; Detection; Luminescence; ViewLux imaging system
NOTES (numbers refer to sequence above)
1; SH-SY5Y human neuroblastoma cells stably expressing the constitutively secreted GLuc (SH-SY5Y-GLuc-NoTag) cells were seeded in 1,536 well white tissue culture treated plates (Corning, Cat# 7464) in DMEM-high glucose-sodium pyruvate (ThermoFisher Scientific, Cat #10569) supplemented with 10% bovine growth serum (Hyclone), 10 U/ml penicillin (Gibco), 10 ug/ml streptomycin (Gibco), and 20 mM HEPES.
2; Assay plates were incubated for 5 hour at 37C in a humidified incubator containing 5% CO2.
4; Cells were then incubated for 19 hours at 37C, 5% CO2.
5; Thapsigargin was added at 100 nM to deplete ER calcium stores.
6; Cells were incubated for 4 hour (37 °C, 5% CO2)
7; Gaussia luciferase in the medium was measured by adding 1 ul of 0.5x coelenterazine (final concentration 0.07x) prepared in Gaussia Luciferase Glow Assay Buffer (Pierce), without addition of the Cell Lysis Buffer Reagent.
8; Luminescence was measured using a ViewLux CCD imaging system (Perkin Elmer) equipped with clear filters. […] The same controls were also used for the calculation of the Z' factor, a measure of assay quality control, as previously described (Zhang et al., 1999). For the initial validation of activity in the SERCaMP assays, hits from the primary screen were assayed again at 11-concentrations (1.3 nM - 76.6 uM). SH-SY5Y-GLuc-SERCaMP cells were assayed for ER Ca2+ depletion as outlined above.
1. Zhang, J.H., Chung, T.D., and Oldenburg, K.R. (1999). […]
Take `OCCN(CCO)c1nc(N2CCCCC2)c2nc(N(CCO)CCO)nc(N3CCCCC3)c2n1`: the Potency entry was “inactive”.

`O=C(c1ccc(OCCN2CCCCC2)cc1)c1c(-c2ccc(O)cc2)sc2cc(O)ccc12`: the Potency entry is “inactive”. Still for that read-out and setting: next, `O=c1c(O)c(-c2ccc(O)c(O)c2)oc2cc(O)cc(O)c12`: “inactive”; `Cn1c(=O)c2c(ncn2C)n(C)c1=O`: “inactive”; `C[C@@H]1CC(=O)NN=C1c1ccc(NN=C(C#N)C#N)cc1`: 14.1 µM (active) and 28.2 µM (active). `O=C(c1ccc(F)cc1)C1CCN(CCn2c(=O)[nH]c3ccccc3c2=O)CC1`: the “activity change, negative = inhibition” value is -1.24% (inactive). In the case of `CN1CCC(=C2c3ccccc3C=Cc3ccccc32)CC1`, the Potency entry was “inactive”. For `CN1CCC(=C2c3ccccc3CC(=O)c3sccc32)CC1`, the Potency entry is “inactive”. With `CCCNCC(O)COc1ccccc1C(=O)CCc1ccccc1` (configuration not stated), the Potency result was “inactive”. With `COc1ccc(CCN(C)CCCC(C#N)(c2ccc(OC)c(OC)c2)C(C)C)cc1OC` (configuration not stated), the Potency entry is “inactive”.

With `NC12CC3CC(CC(C3)C1)C2`, the Potency result is “inactive”.

Regarding `COc1ccccc1OCCNCC(O)COc1cccc2[nH]c3ccccc3c12` (configuration not stated), the Potency is 44.7 µM (active) and 35.5 µM (active). For `CCCCc1oc2ccccc2c1C(=O)c1cc(I)c(OCCN(CC)CC)c(I)c1`, the “activity change, negative = inhibition” value is -6.69% (inactive). Turning to `CC12CC3CC(C)(C1)CC(N)(C3)C2`, the Potency result is “inactive”. As to `O=C(Nc1ccc([N+](=O)[O-])cc1Cl)c1cc(Cl)ccc1O`, the Potency was 3.98 µM (active). Turning to `Clc1ccc2c(c1)C(N1CCNCC1)=Nc1ccccc1O2`, the “activity change, negative = inhibition” value is -10.7% (inactive). For `CN(C)CCC=C1c2ccccc2C=Cc2ccccc21`, the “activity change, negative = inhibition” value was -10.2% (inactive).
